Bioassay records deposited in PubChem BioAssay by National Center for Advancing Translational Sciences (NCATS).
HP1b binding inh = HTS for Inhibitors of HP1-beta Chromodomain Interactions with Methylated Histone Tails. AlphaScreen HP1-beta / biotin-H3K9me3 peptide binding. Potency, µM (series often up to 114 µM), for inactives: top-dose activity change, negative = inhibition, hits mostly inhibitors. hit rate 0.56% among 390,000. AID 540317, 2011; further: nearly all actives have a fitted effect of over 70% in size
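HP1-beta protein (50 nM final) preincubated 30 min at room temperature with biotinylated H3(1-18)K9me3 peptide (50 nM) in PBS pH 7.4, 0.01% Tween-20, then compound added for 30 min. AlphaScreen streptavidin donor/nickel chelate acceptor beads (10 ug/mL final), 30 min dark, luminescence read.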
BAZ2B inh = qHTS Assay for Inhibitors of BAZ2B; AlphaScreen BAZ2B-H3K14Ac peptide displacement; Bromodomain adjacent to zinc finger domain protein 2B (Homo sapiens), Q9UIF8; Potency, µM (series often up to 114 µM), for inactives: top-dose activity change, negative = inhibition, most hits filed as inhibitors; hit rate 4.4% among 360,000; further: on the % scale 0 is the no-effect control and ±100 the full control effect; nearly all actives have a fitted effect of over 60% in size
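Complex of BAZ2B and biotin-H3K14Ac (50 nM apiece) forms over 30 min at RT, then faces library compounds up to 110 uM for another 30 min; AlphaScreen beads added, 20 min dark incubation, luminescence read.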
JMJD2A Tudor = qHTS Assay for Inhibitors of JMJD2A-Tudor Domain; Lysine-specific demethylase 4A (Homo sapiens), O75164; AlphaScreen JMJD2A-Tudor / H3K4me3 peptide binding; Potency, µM (doses to about 114 µM), without a hit: at the highest dose activity change, negative = inhibition, most hits filed as inhibitors; hit rate 4.4% among 390,000; AID 504339, 2011; further: on the % scale 0 is the no-effect control and ±100 the full control effect; nearly all actives have a fitted effect of over 50% in size
Sfp PPTase inh = qHTS Assay for Inhibitors of Bacillus subtilis Sfp phosphopantetheinyl transferase (PPTase) | Biochemical Sfp PPTase activity, qHTS | Potency, µM, for inactives: largest response in the series, negative = inhibition, usual class: inhibitors | hit rate 3.5% among 310,000;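 further: the enzyme is Sfp with the accession as filed and its product quenches rhodamine fluorescence; 0% = enzyme reaction without inhibitor and -100% = no enzyme wells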
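Reaction rates are the 30-min fluorescence difference (ex 525, em 598 nm) in wells containing 15 nM Sfp, 5 uM rhodamine-CoA and 12.5 uM BHQ-2-YbbR at pH 7.6 with 10 mM MgCl2.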
12-LOX inh = Primary qHTS assay for inhibitors of human arachidonate 12S-lipoxygenase (ALOX12): Round 2. hit rate 1.1% among 580,000. Polyunsaturated fatty acid lipoxygenase ALOX12 (Homo sapiens), P18054. purified 12hLO, xylenol orange hydroperoxide absorbance. AID 1671190, 2021. Potency, µM (series often up to 108 µM), for inactives: top-dose activity change, negative = inhibition, actives largely listed as inhibitors; further: on the % scale 0 is the no-effect control and ±100 the full control effect
Target sequence (P18054 whole entry, looked up): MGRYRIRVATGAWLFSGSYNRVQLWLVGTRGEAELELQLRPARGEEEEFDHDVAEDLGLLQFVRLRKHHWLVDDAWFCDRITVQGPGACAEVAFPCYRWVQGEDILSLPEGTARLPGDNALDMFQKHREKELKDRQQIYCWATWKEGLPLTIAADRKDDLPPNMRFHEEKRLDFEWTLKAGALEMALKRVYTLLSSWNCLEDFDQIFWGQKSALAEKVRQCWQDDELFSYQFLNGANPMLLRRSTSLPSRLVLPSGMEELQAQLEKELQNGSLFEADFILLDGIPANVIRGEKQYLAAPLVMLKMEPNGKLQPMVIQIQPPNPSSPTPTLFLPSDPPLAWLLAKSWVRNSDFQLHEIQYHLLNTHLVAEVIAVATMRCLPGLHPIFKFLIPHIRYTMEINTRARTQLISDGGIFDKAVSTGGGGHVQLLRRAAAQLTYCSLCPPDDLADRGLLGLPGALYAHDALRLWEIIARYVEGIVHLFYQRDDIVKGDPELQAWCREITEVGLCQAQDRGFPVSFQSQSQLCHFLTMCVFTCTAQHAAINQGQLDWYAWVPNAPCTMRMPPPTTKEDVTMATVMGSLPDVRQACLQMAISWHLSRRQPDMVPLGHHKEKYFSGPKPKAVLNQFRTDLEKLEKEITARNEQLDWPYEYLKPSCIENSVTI
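Purified human 12hLO (150 nM final) in 25 mM Hepes, 0.01% Triton X-100, pH 7.0 was preincubated 15 min at room temperature with compound. Then 40 uM arachidonic acid was added, 30 min. Hydroperoxide was read by Fe-XO absorbance ratio 573/405 nm.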
G9a inh = qHTS Assay for Inhibitors of Histone Lysine Methyltransferase G9a; AID 504332, 2011; hit rate 8.8% among 350,000; Potency, µM (top dose mostly 102 µM), without a hit: at the highest dose activity, negative = inhibition, actives largely listed as inhibitors; G9a H3K9 monomethylation, AlphaScreen, 2 h; further: on the % scale 0 is the no-effect control and ±100 the full control effect; nearly all actives have a fitted effect of over 75% in size
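Using a bead-based AlphaScreen, monomethylated H3K9 product from 2 h room-temperature reactions (G9a 20 nM, peptide 500 nM, SAM 20 uM) was detected with 0.5 ug/mL rabbit anti-H3K9me1 antibody.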
The depositor's hits bear a star; ? = inconclusive; · = not tested or not shown; ! = repeats disagree; [ ] = another dose, or the depositor's remark. Only some compounds are listed: those with a hit (about 8.7% of all), similar ones and a draw of the others. The call rests on the fitted dose curve; in most records, active means well fitted curve in the direction sought with a large enough effect; inconclusive means small, poorly fitted or top-dose-only effect, or another doubt; inactive means no such curve, though single readings can be large; an effect the other way counts as inactive or inconclusive. Potency means the concentration at half of the fitted maximal effect.

SMILES	HP1b binding inh	BAZ2B inh	JMJD2A Tudor	Sfp PPTase inh	12-LOX inh	G9a inh
c1ccc2c(CNC34CC5CC(CC(C5)C3)C4)c[nH]c2c1	·	·	·	·	-33%	·
Fc1ccccc1CNCCc1c[nH]c2ccccc12	?	56µM*	45µM*	-12%	?	?
CC1[C@H]2Cc3ccc(O)cc3[C@]1(C)CCN2CCc1ccccc1 (stereo not given in full)	39%	·	-17%	·	?	·
CN(C)[C@@H]1C(=O)C(C(N)=O)=C(O)[C@@]2(O)C(=O)C3=C(O)c4c(O)cccc4[C@@](C)(O)C3C[C@@H]12 (stereo not given in full)	5%	25µM*	10µM*	·	?	10µM*
CCOc1ccccc1N=Cc1c(O)n(C)c(=O)n(C)c1=O	46%	1%	-5%	7%	11%	50µM*
Oc1ccc(/C=N/NP(=S)(c2ccccc2)c2ccccc2)c(O)c1O	-11%	?	?	40µM*	?	?
COc1cccc(CN2CCN(Cc3cccc(F)c3)CC2)c1	?	35µM*	7.9µM*	?	7%	·
C=CCN(C)C(=O)[C@H]1CN2CCC1C[C@@H]2Cn1cc(-c2ccc(C(C)(C)C)cc2)nn1 (stereo not given in full)	·	·	·	·	25%[176 µM]	·
Nc1ncccc1CN1CC[C@H]2NCCC[C@]2(C(=O)O)C1	·	·	·	·	35%	·
COc1ccc2c(c1)CCC1C2CC[C@@]2(C)C1CC[C@@H]2NCCCCCCN1C(=O)C=CC1=O (stereo not given in full)	·	·	·	·	·	2.5µM*
Cc1cccc(N2C(=O)NC(=O)/C(=C\c3ccc(N4CCOCC4)cc3)C2=O)c1	?	-13%	-5%	25µM*	?	?
NCCc1c[nH]c2ccc(OCc3ccccc3)cc12	1%	?	-30%	2%	?	50µM*
COc1ccc(N2C(=O)CS(=O)C(c3ccccc3)C2=O)cc1 (stereo not given)	13µM*	?	8.9µM*	1.6µM*	?	0.71µM*
Cn1cc(C(=O)OCC(=O)NC2CC2)c2ccccc21	·	·	·	·	17%	·
CC(=O)c1ccc2c(c1)C1C(Cl)C(Sc3ccccc3[N+](=O)[O-])CC1C(C(=O)O)N2 (stereo not given)	?	10µM*	35µM*	56µM*	11µM*	7.9µM*
CCOC(=O)c1ccc(N2C(=O)CC(N3CC=C(c4ccc(F)cc4)CC3)C2=O)cc1 (stereo not given)	1%	8%	-34%	32µM*	?	3.2µM*
CN(C)c1ccc([P+](=O)c2ccc(N(C)C)cc2)cc1	6%	-28%	-17%	5%	-11%	-3%
CC(C)CCN1CCC2CC(=O)NCCC2C1 (stereo not given)	·	·	·	·	-16%[12.5 µM]	·
CNC(=O)Oc1ccc2c(c1)C1(C)CCN(C)C1N2C (stereo not given)	·	·	·	-4%	·	·
COc1cc(CN2CCN(C(=O)Cc3ccccc3)CC2)cc(OC)c1OC	?	?	7.1µM*	-11%	?	25µM*
O=C(c1c[nH]cc1-c1ccccc1)c1cccc2ccccc12	?	25µM*	-12%	17%	34%	25µM*
CN1CCC2(CC1)N=C(c1ccc(F)cc1)C(=S)N2	?	-1%	32µM*	79µM*	-30%	25µM*
O=C(c1ccc(F)cc1)N1CCC2(CC1)OCCO2	14%	-6%	-11%	5%	8%	·
O=C1NC(=O)N(c2ccccc2)C(=O)/C1=C/c1ccoc1	23%	?	-14%	?	?	40µM*
CN(C)CCN(C)C[C@H]1CN2CC[C@H]1C[C@@H]2CNC(=O)c1ccc(N(C)C)cc1	·	·	·	·	43%[176 µM]	·
SMILES	HP1b binding inh	BAZ2B inh	JMJD2A Tudor	Sfp PPTase inh	12-LOX inh	G9a inh
Cc1cc(N2C(=O)C3CCCN3C2c2cccc(Cl)c2)no1 (stereo not given)	29%	9%	-35%	5%	?	-14%[59 µM]
O=C(CN1CCOCC1)c1ccc(Br)cc1	22%	-16%	79µM*	-9%	?	?
O=C1NC[C@H]2CN(C3CCC3)CCN12	·	·	·	·	28%[176 µM]	·
COCCN1C(=O)CS(=O)(=O)C12CCNCC2	·	·	·	·	51%	·
CN1CCN(c2ccc([N+](=O)[O-])c(N)c2)CC1	-2%	4%	-26%	20%	-5%	-4%[59 µM]
O=C(Nc1ccc2c(c1)OCCO2)N1[C@H]2CC[C@@H]1c1cncnc1C2	·	·	·	·	45%	·
O=[N+]([O-])c1c(Cl)c(Cl)c(Cl)c(Cl)c1Cl	-16%[57 µM]	·	-33%	·	-17%	·
COc1ccc(-n2c(-c3ccccc3[N+](=O)[O-])nc3ccccc3c2=O)cc1	-18%	?	?	-4%	3%	21%
COc1ccccc1-c1cc([C@H]2CN3CC[C@H]2C[C@@H]3CNC(=O)C2CCCCC2)n(C)n1	·	·	·	·	45%	·
O=C1NC(=O)N(c2ccc3c(c2)OCO3)C(=O)/C1=C\c1ccc(-c2ccccc2C(=O)O)o1	?	79µM*	32µM*	50µM*	?	10µM*
CCN(CC)c1ccc(CC2C(=O)N(C)C(=O)N(C)C2=O)cc1	?	45µM*	45µM*	?	·	13µM*
CC12CCC(O)CC1CCC1[C@@H]2CCC2(C)C(C3=CC(=O)OC3)C(O)CC12O (stereo not given in full)	·	·	·	·	-7%	·
O=C1NC(=O)N(Cc2ccccc2)C(=O)C1Cc1ccccc1 (stereo not given)	33%	·	-16%	·	?	·
NCCCN1CCN(Cc2ccccc2)CC1	·	·	·	·	-10%	·
CC1=NN(c2ccccc2)C(=O)C1=C(C)C	50%	?	-19%	7%	-20%	?
O=C1NC(=O)N(c2cccc(Cl)c2)C(=O)/C1=C\c1ccc(Sc2nc3ccccc3[nH]2)o1	?	35µM*	35µM*	40µM*	10µM*	3.2µM*
CC(=O)/C=C/c1ccccc1	28%	·	-9%	·	13%	·
COc1cc(/C=C2/SC(=S)N(Cc3ccccc3)C2=O)ccc1OCC(=O)O	-12%	56µM*	?	-25%	28%	5%[0.501 µM]
COc1ccc(CN2C(=O)NC(=O)/C(=C\c3ccco3)C2=O)cc1	?	28µM*	45µM*	71µM*	40µM*	28µM*
N#CC1c2ccccc2-n2nncc2CN1S(=O)(=O)c1cc(Cl)cc(Cl)c1 (stereo not given)	28%	·	89µM*	·	?	·
COc1ccc(CCCc2nnc(SCC(=O)Nc3ccc(C)c(C)c3)o2)cc1	3%	-26%	?	2%	?	22µM*
O=C(Cc1ccccc1)N1CCN(CCCc2ccccc2)CC1	?	56µM*	0.32µM*	1%	0.89µM*	?
Cc1ccc(CSc2ncccc2C(=O)O)cc1	-1%	1%	-9%	14%	-3%	-1%[59 µM]
COc1cc2c(cc1-c1cccnc1)NC(=O)C21CCN(C(C)=O)CC1	·	·	·	·	6%[176 µM]	·
COC(=O)C1=C(c2ccccc2OCc2ccccc2)C[C@@H]2CC[C@H]1N2C(=O)NCc1ccc(N(C)C)cc1	-23%	28µM*	20µM*	·	-6%	-6%[0.501 µM]
